Reference: PubChem BioAssay (NCI)
Compounds without any hit were thinned out: in the full panel of roughly 83,000, 20% have a hit.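 Step 1: grow cells in 96-well plates. Step 2: add test compound at a single concentration. Step 3: incubate 48 h. Step 4: record percent growth.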 Activity calls are given as the source filed them. How the source made its calls: active means growth percent below 10; inactive means the rest.

Each molecule was assayed on SR leukemia (assay: NCI-60 one-dose screen, 48 h (100 = growth as untreated, 0 = no growth, -100 = all killed)). Details: 10 µM unless noted.

Structure (SMILES) | growth
NC(=O)N1CCOCC1 | 89.8% (inactive)
N#Cc1ccc(OC(=O)Nc2c(Cl)cc(Cl)cc2Cl)cc1 | 101% (inactive)
CCOC(=O)/C(C)=C\c1ccc(OC)c(OC)c1 | 86.5% (inactive)
O=S(Cc1ccccc1)/C(=C/NC(=S)Nc1ccccc1)c1ccccc1 (centres undefined) | 88.4% (inactive)
C/C(=N\O)c1ccccn1 | 94.5% (inactive)
CC(C)NC(=O)OCc1c(COC(=O)NC(C)C)c(-c2ccc(Cl)cc2)n2c1CCC2 | 2.94% (active)
CC(=O)NNC(=S)/N=C\C(C(=O)c1ccccc1)=C(/O)c1ccccc1 | 102% (inactive)
C=CCS(C)(=O)=O | 99.4% (inactive)
O=C(NCc1ccccc1)c1cccc([N+](=O)[O-])c1 | 92.4% (inactive)
c1ccc(-c2ccc3ccccc3c2)cc1 | 80.7% (inactive)
Cc1ccccc1NC(=O)Oc1ccc(Cl)cc1C(=O)c1ccccc1 | 94.2% (inactive)
CCC(C)c1c(N)n(S(=O)(=O)c2ccc(C)cc2)oc1=O (centres undefined) | 107% (inactive)
O=Cc1c(O)c2ccccc2[nH]c1=O | 114% (inactive)
COC(=O)c1ccccc1C(=O)c1c(C)cc(C)cc1C | 79.6% (inactive)
N=C(N)c1nn(C2OC(CO)C(O)C2O)c2nc[nH]c(=O)c12 (centres undefined) | -22.7% (active)
COc1cccc(C(=O)O)c1OC | 101% (inactive)
O=C(O)c1cc(I)ccc1O | 103% (inactive)
CC(=O)NNC(=S)N/C=C/c1c(C)ccc([N+](=O)[O-])c1[N+](=O)[O-] | 92.9% (inactive)
NNc1ncnc2c1ncn2C1OC(CO)C(O)C1O (centres undefined) | 17.5% (inactive)

Structure (SMILES) | growth
C=CCNC(=S)N/C=C(/C(=O)c1ccccc1)c1ccccc1 | 95.4% (inactive)
Cc1ccc(C2CCCCC2)cc1Br | 91.4% (inactive)
OCCc1ccc(Cl)cc1 | 94.6% (inactive)
C/C(O)=C(/C=N/C(=S)Nc1ccccc1)C(=O)Nc1ccccc1C | 91.7% (inactive)
CC1(C)OC(=O)CC1=O | 89% (inactive)
CN(C)CCOC(=O)Nc1ccc(Cc2ccc(NC(=O)OCCN(C)C)cc2)cc1 | -39.4% [100 µM] (active)
O=c1nc(Nc2cccc(Cl)c2)oc2cc(Cl)oc(=O)c12 | 2.45% (active)
OCCNc1ccccc1 | 93.2% (inactive)
O=C(Oc1ccccc1Cl)c1ccc(Cl)cc1Cl | 104% (inactive)
COc1cc(OC)c2cc(C(=O)c3ccc(C#N)cc3)c(=O)oc2c1 | 89.8% (inactive)
CC(C)C1CCC(C)C(O)C1 (centres undefined) | 96.1% (inactive)
O=C(NC1CCCCC1)c1ccc(Cl)cc1 | 103% (inactive)
O=C1C=Cc2ccccc2/C1=C/c1[nH]c(=O)[nH]c1O | 33% (inactive)
NC(CO)(CO)c1ccccc1 | 96.7% (inactive)
Nc1cc(N)ncn1 | 93.9% (inactive)
S=C(Sc1ccc(Cl)cc1)Sc1ccc(Cl)cc1 | -46.5% (active)
CCOc1ccc(C(=O)O)cc1 | 99.4% (inactive)
COc1cccc(C(=O)NNC(=O)c2cccc3ccccc23)c1 | 113% (inactive)

What follows are molecules tested on RPMI-8226 leukemia in the same assay as above. Details: 10 µM unless noted.

Structure (SMILES) | growth
NC(=O)N1CCOCC1 | 94.8% (inactive)
N#Cc1ccc(OC(=O)Nc2c(Cl)cc(Cl)cc2Cl)cc1 | 107% (inactive)
CCOC(=O)/C(C)=C\c1ccc(OC)c(OC)c1 | 103% (inactive)
O=S(Cc1ccccc1)/C(=C/NC(=S)Nc1ccccc1)c1ccccc1 (centres undefined) | 103% (inactive)
C/C(=N\O)c1ccccn1 | 102% (inactive)
CC(C)NC(=O)OCc1c(COC(=O)NC(C)C)c(-c2ccc(Cl)cc2)n2c1CCC2 | 93.4% (inactive)
CC(=O)NNC(=S)/N=C\C(C(=O)c1ccccc1)=C(/O)c1ccccc1 | 104% (inactive)
C=CCS(C)(=O)=O | 104% (inactive)
O=C(NCc1ccccc1)c1cccc([N+](=O)[O-])c1 | 91% (inactive)
c1ccc(-c2ccc3ccccc3c2)cc1 | 104% (inactive)
Cc1ccccc1NC(=O)Oc1ccc(Cl)cc1C(=O)c1ccccc1 | 85.6% (inactive)
CCC(C)c1c(N)n(S(=O)(=O)c2ccc(C)cc2)oc1=O (centres undefined) | 100% (inactive)
O=Cc1c(O)c2ccccc2[nH]c1=O | 109% (inactive)
COC(=O)c1ccccc1C(=O)c1c(C)cc(C)cc1C | 93.5% (inactive)
N=C(N)c1nn(C2OC(CO)C(O)C2O)c2nc[nH]c(=O)c12 (centres undefined) | -19% (active)
COc1cccc(C(=O)O)c1OC | 101% (inactive)
O=C(O)c1cc(I)ccc1O | 107% (inactive)
CC(=O)NNC(=S)N/C=C/c1c(C)ccc([N+](=O)[O-])c1[N+](=O)[O-] | 103% (inactive)
NNc1ncnc2c1ncn2C1OC(CO)C(O)C1O (centres undefined) | 51.8% (inactive)

Structure (SMILES) | growth
C=CCNC(=S)N/C=C(/C(=O)c1ccccc1)c1ccccc1 | 101% (inactive)
Cc1ccc(C2CCCCC2)cc1Br | 100% (inactive)
OCCc1ccc(Cl)cc1 | 101% (inactive)
C/C(O)=C(/C=N/C(=S)Nc1ccccc1)C(=O)Nc1ccccc1C | 103% (inactive)
CC1(C)OC(=O)CC1=O | 93.4% (inactive)
CN(C)CCOC(=O)Nc1ccc(Cc2ccc(NC(=O)OCCN(C)C)cc2)cc1 | 16.8% [100 µM] (inactive)
O=c1nc(Nc2cccc(Cl)c2)oc2cc(Cl)oc(=O)c12 | 26.8% (inactive)
OCCNc1ccccc1 | 105% (inactive)
O=C(Oc1ccccc1Cl)c1ccc(Cl)cc1Cl | 98.9% (inactive)
COc1cc(OC)c2cc(C(=O)c3ccc(C#N)cc3)c(=O)oc2c1 | 103% (inactive)
CC(C)C1CCC(C)C(O)C1 (centres undefined) | 101% (inactive)
O=C(NC1CCCCC1)c1ccc(Cl)cc1 | 105% (inactive)
O=C1C=Cc2ccccc2/C1=C/c1[nH]c(=O)[nH]c1O | 87.3% (inactive)
NC(CO)(CO)c1ccccc1 | 94.2% (inactive)
Nc1cc(N)ncn1 | 105% (inactive)
S=C(Sc1ccc(Cl)cc1)Sc1ccc(Cl)cc1 | -46.6% (active)
CCOc1ccc(C(=O)O)cc1 | 103% (inactive)
COc1cccc(C(=O)NNC(=O)c2cccc3ccccc23)c1 | 105% (inactive)
